The record followed here is PubChem BioAssay (Tox21).

Experiment [1] is described as follows: qHTS assay to identify small molecule antagonists of the thyroid receptor (TR) signaling pathway - cell viability counter screen (AID 743064). Note: nearly all actives have a fitted effect of over 50% in size. An outline of the steps: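 In rat pituitary GH3.TRE-Luc reporter cells co-exposed to compound and 1 nM T3 for 23.5 h, cytotoxicity was assessed with CellTiter-Fluor in the same wells, read by fluorescence.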
In general terms: qHTS replaces the single test concentration by a dilution series.

Experiment [2] is described as follows: qHTS assay to identify small molecule antagonists of the thyroid receptor (TR) signaling pathway (AID 743065). For activity, negative = inhibition: series mostly up to about 70 µM. Note: nearly all actives have a fitted effect of over 55% in size. Note: potency is the fitted concentration of half-maximal effect. An outline of the steps: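 Antagonism measured as loss of luciferase signal in GH3 cells stably carrying a TRE-luciferase reporter, co-treated with compound and T3 (1 nM final) for 23.5 h at 37 C. Viability was read in the same well by CellTiter-Fluor.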

For experiment [3], the system named is thyroid hormone receptor (rat, GH3 cells). The experiment can be described thus: qHTS assay to identify small molecule agonists of the thyroid receptor (TR) signaling pathway (AID 743066; calls by dose curve).
Experiment [4] has as its target Estrogen receptor (Homo sapiens) (UniProt P03372). Description: qHTS assay to identify small molecule antagonists of the estrogen receptor alpha (ER-alpha) signaling pathway (AID 743069; active = well fitted curve in the direction sought with a large enough effect in the signal ratio in the repeat runs, not every such curve was filed as active; the % refers to the signal ratio). An outline of the steps: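 Antagonist mode: compounds in DMSO were co-added with 17beta-estradiol to ER-alpha-bla HEK293 cells (2% charcoal-stripped serum) and left 18 h at 37C. Reporter inhibition was measured as FRET fluorescence after 2 h LiveBLAzer substrate at room temperature.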

The nature of experiment [5]: qHTS assay to identify small molecule antagonists of the estrogen receptor alpha (ER-alpha) signaling pathway - cell viability counter screen (AID 743074; calls by dose curve;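 note: HEK293 cells carrying ER-alpha-UAS-bla reporter stimulated with 17beta-estradiol; nearly all actives have a fitted effect of over 45% in size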).
Experiment [6] concerns the target Estrogen receptor (Homo sapiens) (UniProt P03372). The experiment can be described thus: qHTS assay to identify small molecule agonists of the estrogen receptor alpha (ER-alpha) signaling pathway (AID 743075; calls by dose curve;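 note: HEK293 GripTite cells with ER-alpha and UAS-driven beta-lactamase reporter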).
Experiment [7] has the same target. Description: qHTS assay to identify small molecule agonists of the estrogen receptor alpha (ER-alpha) signaling pathway using the BG1 cell line (AID 743079). Note: nearly all actives have a fitted effect of over 20% in size.
Experiment [8] can be described thus: qHTS assay to identify small molecule antagonists of the estrogen receptor alpha (ER-alpha) signaling pathway using the BG1 cell line (AID 743080; calls by dose curve;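 note: BG1 cells stimulated with 17beta-estradiol alongside compound; series mostly up to about 70 µM; nearly all actives have a fitted effect of over 25% in size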). The essentials:
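BG1Luc4E2, endogenous ER-alpha, 4xERE-luc; 5 d charcoal-stripped FBS, phenol red free; 24 h plating; cpd + 17beta-estradiol 21.5 h, 37 C/5% CO2; CellTiter-Fluor viability 30 min, then ONE-Glo luciferase 30 min RT.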

Experiment [9] in a line: qHTS assay to identify small molecule antagonists of the estrogen receptor alpha (ER-alpha) signaling pathway using the BG1 cell line - cell viability counter screen (AID 743081).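 Note: compound given together with 17beta-estradiol as the ER stimulus; series mostly up to about 70 µM; nearly all actives have a fitted effect of over 45% in size.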
Experiment [10] addresses Aromatase (Homo sapiens) (UniProt P11511). The experiment can be described thus: qHTS assay to identify aromatase inhibitors (AID 743083). Note: series mostly up to about 70 µM; nearly all actives have a fitted effect of over 55% in size.
Experiment [11] in a line: qHTS assay to identify aromatase inhibitors - cell viability counter screen (AID 743084).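 Note: cells stimulated with testosterone during compound exposure; nearly all actives have a fitted effect of over 55% in size.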
The target of experiment [12] is Aryl hydrocarbon receptor (Homo sapiens) (UniProt P35869). The experiment can be described thus: qHTS assay to identify small molecule that activate the aryl hydrocarbon receptor (AhR) signaling pathway (AID 743085).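 For activation: HG2L7.5c1 human HepG2 liver cells with stably integrated DRE-driven firefly reporter; series mostly up to about 70 µM.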 Note: nearly all actives have a fitted effect of over 15% in size. Note: potency is the fitted concentration of half-maximal effect. An outline of the steps: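 AhR agonist activity is inferred from enhanced light output of a DRE-controlled firefly luciferase reporter in HepG2 cells, measured with ONE-Glo following 24 h treatment at 37C.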

A short description of experiment [13]: qHTS assay to identify small molecule that activate the aryl hydrocarbon receptor (AhR) signaling pathway - cell viability counter screen (AID 743086).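 Note: HepG2 liver cells carrying the AhR DRE luciferase reporter; series mostly up to about 70 µM; nearly all actives have a fitted effect of over 45% in size.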 An outline of the steps:
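Cytotoxicity counter screen: CellTiter-Fluor signal (30 min, 37 C) in 4000 HepG2 cells/well carrying the DRE-luciferase reporter, following 24 h compound exposure at 37 C.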

Experiment [14] deals with Peroxisome proliferator-activated receptor gamma (Homo sapiens) (UniProt P37231). Description: qHTS assay to identify small molecule agonists of the peroxisome proliferator-activated receptor gamma (PPARg) signaling pathway (AID 743094; active = well fitted activation curve with a large enough effect in the signal ratio in the repeat runs, not every such curve was filed as active; the % refers to the signal ratio). An outline of the steps: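 Cell-based bla reporter, HEK293H background, PPARg-driven UAS. Pre-incubation 5 h, 37C, 5% CO2. Compound 17 h, 37C. Substrate 1 h RT; fluorescence.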

For experiment [15] the target is unchanged. Description: qHTS assay to identify small molecule antagonists of the peroxisome proliferator-activated receptor gamma (PPARg) signaling pathway (AID 743191; calls by dose curve; note: series mostly up to about 63 µM; nearly all actives have a fitted effect of over 30% in size). The essentials: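 Beta-lactamase reporter under UAS control in HEK293H PPARg-bla cells; compound treatment 17 h at 37C. Read-out: fluorescence intensity after 1 h room-temperature incubation with LiveBLAzer B/G FRET substrate.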

A short description of experiment [16]: qHTS assay for small molecule agonists of the antioxidant response element (ARE) signaling pathway (AID 743202; active = well fitted activation curve with a large enough effect in the signal ratio in the repeat runs, not every such curve was filed as active; the % refers to the signal ratio). An outline of the steps:
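After 16 hours of compound treatment at 37 C, HepG2 cells with a stably integrated ARE-driven beta-lactamase reporter were loaded 2 hours at room temperature with LiveBLAzer B/G FRET substrate and fluorescence intensity measured.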

The nature of experiment [17]: qHTS assay for small molecule agonists of the antioxidant response element (ARE) signaling pathway - cell viability counter screen (AID 743203; calls by dose curve; note: nearly all actives have a fitted effect of over 55% in size). An outline of the steps: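 Measured in the same wells as the beta-lactamase ARE reporter, this read-out is CellTiter-Glo luminescence from HepG2 ARE-bla cells given compounds for 16 hrs.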
A short description of experiment [18]: qHTS assay for small molecule activators of the heat shock response signaling pathway - cell viability counter screen (AID 743209). Note: nearly all actives have a fitted effect of over 50% in size. An outline of the steps:
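Same-well multiplex: after 2.5 h room-temperature incubation with LiveBLAzer B/G substrate and fluorescence reading, CellTiter-Glo reagent was added to HSE-bla HeLa cells that had received compound for 5 h at 37 C; luminescence read after 30 min.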

Experiment [19] is described as follows: qHTS assay for small molecule activators of the heat shock response signaling pathway (AID 743210; active = well fitted activation curve with a large enough effect in the signal ratio in the repeat runs, with a control signal flat, not every such curve was filed as active; the % refers to the signal ratio; note: series mostly up to about 63 µM). The essentials: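 Compound exposure lasted 5 h at 37 C in HeLa cells carrying a heat-shock-element-driven beta-lactamase reporter. Read-out: fluorescence intensity after 2.5 h room-temperature loading with LiveBLAzer B/G FRET substrate.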
A short description of experiment [20]: qHTS assay to identify small molecule antagonists of the peroxisome proliferator-activated receptor gamma (PPARg) signaling pathway - cell viability counter screen (AID 743194). Note: nearly all actives have a fitted effect of over 55% in size. The essentials:
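Viability was measured as CellTiter-Glo luminescence in GeneBLAzer PPARg UAS-bla HEK293H cells. These cells had been exposed 17 h at 37 C to compounds together with rosiglitazone at 50 nM final, with the beta-lactamase readout taken in the same wells.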

Values joined by “and” are separate entries in the source; they are usually repeats but may differ in a detail not shown here. Equal entries are not always repeated. Inconclusive results are not listed. A structure can be active in one record and inactive in another. Active and inactive are the calls of the source. Unless noted, calls come from the whole dose curve; as a rule, active = well fitted curve in the direction sought with a large enough effect in the repeat runs; inconclusive = weak or mixed curves; inactive = no such curve, though single readings can be large; an effect the other way counts as inactive or inconclusive.
% is set by controls: 0 for no effect and ±100 for the full control effect.

Estrogen receptor (Homo sapiens), sequence (P03372 whole entry, looked up): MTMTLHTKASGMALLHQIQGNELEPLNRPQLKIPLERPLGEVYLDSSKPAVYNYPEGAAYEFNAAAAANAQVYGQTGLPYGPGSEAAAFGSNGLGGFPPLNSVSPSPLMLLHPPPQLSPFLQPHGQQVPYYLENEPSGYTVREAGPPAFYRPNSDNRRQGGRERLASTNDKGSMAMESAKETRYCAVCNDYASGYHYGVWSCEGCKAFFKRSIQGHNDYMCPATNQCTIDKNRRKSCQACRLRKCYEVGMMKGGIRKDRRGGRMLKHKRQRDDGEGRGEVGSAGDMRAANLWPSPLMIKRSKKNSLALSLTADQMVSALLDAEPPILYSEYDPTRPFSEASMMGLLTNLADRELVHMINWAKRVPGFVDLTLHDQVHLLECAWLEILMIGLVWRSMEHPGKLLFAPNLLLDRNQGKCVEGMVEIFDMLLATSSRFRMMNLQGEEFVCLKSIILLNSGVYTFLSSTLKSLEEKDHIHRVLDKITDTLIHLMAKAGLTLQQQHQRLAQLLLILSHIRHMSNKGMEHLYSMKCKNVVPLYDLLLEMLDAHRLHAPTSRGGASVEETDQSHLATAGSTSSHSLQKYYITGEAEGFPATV
Aryl hydrocarbon receptor (Homo sapiens), sequence (P35869 whole entry, looked up): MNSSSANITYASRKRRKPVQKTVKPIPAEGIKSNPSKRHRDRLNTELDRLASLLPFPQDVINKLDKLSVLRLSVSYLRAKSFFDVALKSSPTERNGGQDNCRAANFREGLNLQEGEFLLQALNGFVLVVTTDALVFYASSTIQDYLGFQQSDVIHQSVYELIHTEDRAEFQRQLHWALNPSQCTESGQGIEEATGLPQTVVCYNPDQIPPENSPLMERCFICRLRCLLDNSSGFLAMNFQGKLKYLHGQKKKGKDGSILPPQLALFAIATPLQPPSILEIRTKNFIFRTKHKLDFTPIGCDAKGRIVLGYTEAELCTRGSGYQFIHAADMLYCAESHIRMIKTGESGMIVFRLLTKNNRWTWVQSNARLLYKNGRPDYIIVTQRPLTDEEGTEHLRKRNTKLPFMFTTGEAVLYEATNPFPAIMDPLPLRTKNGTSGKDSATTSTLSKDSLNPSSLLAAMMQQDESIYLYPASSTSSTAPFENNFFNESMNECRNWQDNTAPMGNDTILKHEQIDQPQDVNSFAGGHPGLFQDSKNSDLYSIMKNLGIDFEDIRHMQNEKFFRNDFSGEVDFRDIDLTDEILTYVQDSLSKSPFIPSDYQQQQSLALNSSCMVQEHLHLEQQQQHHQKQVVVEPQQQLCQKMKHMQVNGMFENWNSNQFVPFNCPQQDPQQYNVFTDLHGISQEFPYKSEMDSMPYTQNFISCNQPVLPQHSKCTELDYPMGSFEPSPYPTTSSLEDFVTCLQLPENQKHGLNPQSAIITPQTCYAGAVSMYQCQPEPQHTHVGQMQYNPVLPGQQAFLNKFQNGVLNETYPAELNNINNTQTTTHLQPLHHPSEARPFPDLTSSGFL
Peroxisome proliferator-activated receptor gamma (Homo sapiens), sequence (P37231 whole entry, looked up): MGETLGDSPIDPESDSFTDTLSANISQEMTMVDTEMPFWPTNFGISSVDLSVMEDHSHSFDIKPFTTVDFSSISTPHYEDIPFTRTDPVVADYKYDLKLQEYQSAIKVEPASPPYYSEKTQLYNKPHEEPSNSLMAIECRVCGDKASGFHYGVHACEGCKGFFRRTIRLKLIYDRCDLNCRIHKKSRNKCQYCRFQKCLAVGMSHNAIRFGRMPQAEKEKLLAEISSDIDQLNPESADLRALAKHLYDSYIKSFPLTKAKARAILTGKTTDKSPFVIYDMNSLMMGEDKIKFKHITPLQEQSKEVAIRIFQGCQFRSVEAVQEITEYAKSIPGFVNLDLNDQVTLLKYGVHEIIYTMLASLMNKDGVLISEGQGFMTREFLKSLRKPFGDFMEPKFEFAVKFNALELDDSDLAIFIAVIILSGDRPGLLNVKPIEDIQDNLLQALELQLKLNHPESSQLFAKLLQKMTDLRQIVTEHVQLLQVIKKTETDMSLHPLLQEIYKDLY
Aromatase (Homo sapiens), sequence (P11511 whole entry, looked up): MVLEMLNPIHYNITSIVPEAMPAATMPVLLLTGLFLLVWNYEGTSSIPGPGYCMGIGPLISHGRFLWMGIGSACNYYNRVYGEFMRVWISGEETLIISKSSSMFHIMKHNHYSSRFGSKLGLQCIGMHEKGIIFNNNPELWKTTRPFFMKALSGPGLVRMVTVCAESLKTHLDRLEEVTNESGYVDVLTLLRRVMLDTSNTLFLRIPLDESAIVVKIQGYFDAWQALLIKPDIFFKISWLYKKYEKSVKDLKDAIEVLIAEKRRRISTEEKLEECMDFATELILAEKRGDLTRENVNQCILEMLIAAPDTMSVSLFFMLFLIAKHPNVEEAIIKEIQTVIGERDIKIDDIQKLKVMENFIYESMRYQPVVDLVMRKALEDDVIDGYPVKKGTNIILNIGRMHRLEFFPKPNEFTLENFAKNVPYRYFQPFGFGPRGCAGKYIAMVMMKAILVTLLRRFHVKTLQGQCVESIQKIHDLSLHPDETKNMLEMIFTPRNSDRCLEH

For the molecule `O=C=NCCCCCCN=C=O`, the Potency entry in [1], in experiment [2], in experiment [3], in [4], in [6] and in experiment [7] was “inactive” in each case. Further, the Potency result in [8], in experiment [9], in experiment [10], in [11], in [12] and in experiment [16] was “inactive” each time. The Potency result in [19] was “inactive”. For the same molecule, the call in experiment [5], in experiment [13], in experiment [14], in [15], in experiment [17] and in experiment [18] was inactive.
In the case of `CCN(CC)CCCC(C)Nc1ccnc2cc(Cl)ccc12` (stereo not drawn), in experiment [1], the activity change, negative = cytotoxic is -23.7% [at 8.44 µM] (inactive). Moreover, the Potency in [2] is 26.6 µM (active). Besides, in experiment [2], the activity, negative = inhibition is -19.4% [at 8.44 µM] (inactive). In addition, the Potency result in experiment [3], in experiment [4], in experiment [6], in [7], in experiment [8] and in experiment [9] was “inactive” each time. The Potency entry in experiment [10], in experiment [11], in experiment [12] and in [19] was “inactive” throughout. Moreover, the molecule was classed as inactive in experiment [5], in experiment [13], in experiment [14] and in experiment [18]. For the same molecule, in experiment [16], the activation was -11.9% [at 8.36 µM] (inactive). Moreover, in [17], the viability change, negative = cytotoxic was -7.65% [at 8.36 µM] (inactive).
For the molecule `CC(=O)Nc1cccc(O)c1`, the Potency result in experiment [1], in experiment [2], in [3], in experiment [4], in [6] and in [7] was “inactive” each time. The Potency result in experiment [8], in [9], in experiment [10], in experiment [11], in experiment [12] and in experiment [16] was “inactive” in each case. Besides, in experiment [19], the Potency entry was “inactive”. The molecule was classed as inactive in [5], in experiment [13], in [14], in experiment [15], in [20] and in experiment [17]. The molecule was classed as inactive in [18].
Regarding `Cc1ccc2oc(=O)ccc2c1`, the Potency result in experiment [1], in experiment [2], in experiment [3], in experiment [4], in [6] and in experiment [7] was “inactive” throughout. Besides, the Potency result in experiment [8], in experiment [9], in experiment [10], in [11], in experiment [12] and in experiment [16] was “inactive” throughout. Besides, the Potency entry in experiment [19] was “inactive”. The result in experiment [5], in experiment [13], in experiment [14], in experiment [20], in experiment [17] and in experiment [18] was inactive.
Consider `c1ccc2scnc2c1`, for which the Potency result in [1], in experiment [2], in [3], in experiment [4], in experiment [6] and in [7] was “inactive” throughout. Further, the Potency entry in experiment [8], in experiment [9], in experiment [10], in [11], in experiment [16] and in experiment [19] was “inactive” each time. The call in experiment [5], in experiment [13], in [14], in [15] and in experiment [17] was inactive. Also, the Potency result in experiment [12] is “inactive and 19.3 µM (active)”.
As for `CCCCC(CC)COC(=O)CCCCC(=O)OCC(CC)CCCC` (stereo not drawn), the Potency result in experiment [1], in experiment [2], in [3], in experiment [4], in [6] and in experiment [7] was “inactive” in each case. The Potency result in [8], in [9], in experiment [10], in experiment [11], in [12] and in experiment [16] was “inactive” each time. Further, the Potency result in experiment [19] is “inactive”. In addition, the result in experiment [5], in [13], in experiment [14], in experiment [15], in [20] and in experiment [17] was inactive. Further, the molecule was classed as inactive in [18].
Regarding `CCCCCOC(C)=O`, the Potency entry in experiment [1], in [2], in experiment [3], in experiment [4], in experiment [6] and in experiment [7] was “inactive” each time. Besides, the Potency entry in experiment [8], in [9], in [10], in experiment [11], in [12] and in [16] was “inactive” in each case. Further, in experiment [19], the Potency entry is “inactive”. The molecule was classed as inactive in experiment [5], in [13], in experiment [14], in [20] and in [17].
